Test results taken from ChEMBL document CHEMBL4513135, “CO-ADD screening of IQOG CSIS (Spain) compounds”.
Where “and” joins values, the source holds several entries; their conditions need not be identical. Equal values may be shown once. Entries with a potency or affinity are not part of this list.

How the values were obtained:
Klebsiella pneumoniae = details: Concentration 32 ug.mL-1; ASSAY_TEST Inhibition of Bacterial Growth; detection method Absorption (OD600); MEDIA CAMHB; plate type 384well; NBS; CORNING #3640; time 18 hr
Candida albicans = details: 32 ug/mL
Cryptococcus neoformans = details: Concentration 32 ug.mL-1; ASSAY_TEST Inhibition of Fungal Growth; detection method Resazurin; Absorption (OD600-OD570); plate type 384well; NBS; CORNING #3640

Row | Structure (SMILES) | Inhibition (Klebsiella pneumoniae) [%] | Inhibition (Candida albicans) | Inhibition (Cryptococcus neoformans) [%]
1 | CCOC(=O)C1=C(C)Oc2nc3c(c(N)c2C1c1ccccc1OC)CCC3 (stereo not given) | 16.69 | -0.7% | -2.56
2 | N#Cc1cc(C#N)c(N2CCC(O)CC2)nc1N | -4.97 | 1.52% | -52.44
3 | O=C(N/N=C/Cc1ccccc1)c1cc2ccccc2[nH]1 | 10.16 | -1.49% | -3.25
4 | O=C(O)c1cc2ccccc2[nH]1 [INDOLE-2-CARBOXYLIC ACID] | 1.67 | 26.2% | -9.27
5 | COc1cccc(C2C(C#N)=C(N)Oc3ccc4ccccc4c32)c1 (stereo not given) | 12.24 | 1.77% | -37.42
6 | CC/C(C)=N/NC(=O)Cc1c[nH]c2ccccc12 | 0.18 | -0.57% | -5.32
7 | CCOC(=O)c1c(C)nc(NCC2CCN(Cc3ccccc3)CC2)c(C#N)c1-c1ccccc1 | 9.84 | 2.46% | -54.17
8 | COc1ccccc1C1c2ccc3ccccc3c2OC(=NBr)C1(Br)C#N (stereo not given) | 11.44 | 0.7% | -47.56
9 | CC1=NC(=Cc2ccc([N+](=O)[O-])cc2)C(=O)O1 | -0.23 | -0.54% | -1.41
10 | O=C1NC(=O)C(=Cc2ccccc2)N1 | 12.73 | -0.05% | -1.42
11 | COc1ccc(C2c3c(nc4c(c3N)CCCC4)Oc3ccc4ccccc4c32)c(OC)c1 (stereo not given) | 6.37 | 10.9% | 16.32
12 | N#Cc1c(-c2cccc([N+](=O)[O-])c2)c2ccc3ccccc3c2oc1=O |  | 4.25% and -0.04% and 3.33% | 
13 | COc1[nH]c(=O)ccc1C#N | 19.79 | 7.91% | -56.43
14 | Cl.N#Cc1cc(C#N)c(N2CCCC2)nc1Cl | 14.18 | 3.61% | -52.24
15 | O=C(N/N=C/c1c[nH]c2ccccc12)C(c1ccccc1)c1ccccc1 | 10.97 | 1.46% | -1.94
16 | C#CCN(C)c1nc(OC)c(C#N)c(-c2ccccc2)c1C#N | 15.23 | 4.58% | -56.39
17 | COC(=O)C(=Cc1ccc(OC)cc1)NC(C)=O | 12.98 | -0.11% | -2.55
18 | COc1ccc2cc(C=O)c(Cl)nc2c1 | 1.14 | 6.08% | 26.83
19 | Cl.N#Cc1c(Cl)nc(N)nc1NCCO | 6.6 | 1.9% | 8.33
20 | Br.C#CCNCc1ccccc1 | 12.8 | -0.33% | -4.9

Row | Structure (SMILES) | Inhibition (Klebsiella pneumoniae) [%] | Inhibition (Candida albicans) | Inhibition (Cryptococcus neoformans) [%]
21 | COc1ccc(C2C(C#N)=C(N)Oc3c2ccc2ccccc32)c(OC)c1 (stereo not given) | 2.23 | 0.21% | -2.04
22 | Cn1ccnc1C1c2ccc3ccccc3c2Oc2nc3c(c(N)c21)CCCCC3 (stereo not given) | 8.79 | 1.99% | -67.84
23 | COc1cc(C2c3c(nc4c(c3N)CCC4)Oc3ccc4ccccc4c32)ccc1O (stereo not given) | 23.66 | -1.69% | -4.01
24 | C/C(=N\NC(=O)c1cc2ccccc2n1Cc1ccccc1)C1CC1 | 4.04 | 0.9% | -0.08
25 | Cl.Nc1c2c(nc3c1C(c1ccccc1)c1ccc4ccccc4c1O3)CCCC2 (stereo not given) | 22.34 | 1.77% | -1.1
26 | CCOc1nc(N)c(C#N)c(-c2ccccc2)c1C#N | 4.68 | 1.61% | -46.51
27 | O=C1OC(c2ccccc2)=NC1=Cc1ccc([N+](=O)[O-])cc1 | 9.13 | -1.46% | -3.36
28 | C#CCNc1nc(NCCCCC2CCN(Cc3ccccc3)CC2)c(C#N)cc1C#N | -10.59 | 4.43% | -10.91
29 | CCOC(=O)C1=C(C)NC(N)=C(C#N)C1c1ccc(OC)cc1 (stereo not given) | 13.36 | 5.45% | -57.77
30 | Cl.OCCCC1CCNCC1 | 3.57 | 1.52% | -1.05
31 | Cn1ccnc1C1C2=C(CC(C)(C)CC2=O)Oc2nc3c(c(N)c21)CCC3 (stereo not given) | 9.18 | -1.44% | -62.95
32 | CCOc1nc2nc(CCc3ccccc3)ccc2c(-c2ccccc2)c1C#N | 1.47 | 7.93% | -42.89
33 | C#CCN(C)Cc1cc2cc(OCCCC3CCN(Cc4ccc(C#N)cc4)CC3)ccc2n1C | 2.67 | 4.18% | -50.05
34 | N#Cc1cc(C#N)c(Cl)nc1N | -13.03 | 2.15% | -5.53
35 | C#CCNc1cccc(F)n1 | 9.96 | -0.33% | -45.04
36 | COc1ccc(C=C2N=C(c3ccccc3)SC2=O)cc1 | 19.45 | 0.65% | -2.03
37 | NNC(=O)c1c[nH]c2ccc(OCc3ccccc3)cc12 | 3.4 | 1.23% | 0.02
38 | CN(C)c1cccc(C(=O)c2cccc(N(C)C)c2)c1 | 6.77 | -0.28% | -8.01
39 | Cl.Cl.Cn1c(CNc2ccccc2)cc2cc(OCCCC3CCN(Cc4ccccc4)CC3)ccc21 | 5.5 | 1.7% | -74.16
